According to PubChem BioAssay AID1159580 (chemical genetic matrix, 2015):
Among all 5,500 compounds or so, about 2,000 (36%) were called active. Not shown: some 18% with an inconclusive outcome. No stated cut-off is given here; in the data, active means normalized growth mostly below about 0.91 (no sharp cut-off); inconclusive means no clear call, values can overlap the other calls; inactive means mostly above about 0.92. The list shows a part of the results.

Assay: chemical genetic growth profiling, strain panel (AID 1159580);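 further: tested at 20 µM; growth read once vehicle control cultures reached saturation at 30 °C; 1 = growth at the plate median or of vehicle wells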
Settings: growth OD

Measured: normalized growth

O=C(O)[C@H](O)[C@@](O)(Cc1ccc(O)cc1)C(=O)O
inactive: S. cerevisiae deletion strains, locus YJR066W, strain TOR1, stronger effect = lower value 0.995 | S. cerevisiae deletion strains, locus YJR075W, strain HOC1, stronger effect = lower value 1.03 | S. cerevisiae deletion strains, locus YKL009W, strain mrt4, stronger effect = lower value 1.07 | S. cerevisiae deletion strains, locus YKL068W, stronger effect = lower value 1 | S. cerevisiae deletion strains, locus YKL085W, strain MDH1 (second series), stronger effect = lower value 1.02 | S. cerevisiae deletion strains, locus YKL085W, strain MDH1, stronger effect = lower value 1.02 | S. cerevisiae deletion strains, locus YKL160W, strain elf1, stronger effect = lower value 1.01 | S. cerevisiae deletion strains, locus YKL190W, strain CNB1, stronger effect = lower value 1.02 | S. cerevisiae deletion strains, locus YKR001C, strain vps1, stronger effect = lower value 1.02 | S. cerevisiae deletion strains, locus YKR026C, strain gcn3, stronger effect = lower value 1 | S. cerevisiae deletion strains, locus YKR091W, strain srl3, stronger effect = lower value 1 | S. cerevisiae deletion strains, locus YLL001W, strain dnm1, stronger effect = lower value 1.03 | S. cerevisiae deletion strains, locus YLL026W, stronger effect = lower value 1 | S. cerevisiae deletion strains, locus YLL041C, strain sdh2, stronger effect = lower value 1 | S. cerevisiae deletion strains, locus YLR027C, strain aat2, stronger effect = lower value 1.01 | S. cerevisiae deletion strains, locus YLR039C, strain RIC1, stronger effect = lower value 1.13 | S. cerevisiae deletion strains, locus YLR058C, strain SHM2, stronger effect = lower value 1.04 | S. cerevisiae deletion strains, locus YLR102C, strain apc9, stronger effect = lower value 0.994 | S. cerevisiae deletion strains, locus YLR113W, strain HOG1, stronger effect = lower value 1 | S. cerevisiae deletion strains, locus YLR221C, strain rsa3, stronger effect = lower value 1.03 | S. cerevisiae deletion strains, locus YLR258W, strain gsy2, stronger effect = lower value 1.01 | S. cerevisiae deletion strains, locus YLR262C, strain YPT6 (second series), stronger effect = lower value 1.03 | S. cerevisiae deletion strains, locus YLR268W, strain sec22, stronger effect = lower value 1.04 | S. cerevisiae deletion strains, locus YLR320W, strain mms22, stronger effect = lower value 1.03 | S. cerevisiae deletion strains, locus YLR330W, strain CHS5, stronger effect = lower value 1.02 | S. cerevisiae deletion strains, locus YLR342W, strain FKS1 (second series), stronger effect = lower value 1.09 | S. cerevisiae deletion strains, locus YLR342W, strain FKS1, stronger effect = lower value 1.01 | S. cerevisiae deletion strains, locus YLR357W, strain rsc2, stronger effect = lower value 1.01 | S. cerevisiae deletion strains, locus YLR370C, strain arc18, stronger effect = lower value 1.01 | S. cerevisiae deletion strains, locus YLR371W, strain rom2, stronger effect = lower value 1 | S. cerevisiae deletion strains, locus YLR384C, strain iki3, stronger effect = lower value 1.01 | S. cerevisiae deletion strains, locus YLR418C, strain cdc73, stronger effect = lower value 1.01 | S. cerevisiae deletion strains, locus YML016C, strain PPZ1, stronger effect = lower value 1.01 | S. cerevisiae deletion strains, locus YML032C, strain rad52, stronger effect = lower value 1.01 | S. cerevisiae deletion strains, locus YML120C, strain ndi1, stronger effect = lower value 1 | S. cerevisiae deletion strains, locus YML124C, strain tub3, stronger effect = lower value 1.01 | S. cerevisiae deletion strains, locus YMR058W, strain fet3, stronger effect = lower value 1.02 | S. cerevisiae deletion strains, locus YMR078C, strain ctf18, stronger effect = lower value 0.982 | S. cerevisiae deletion strains, locus YMR125W, strain sto1, stronger effect = lower value 1.01 | S. cerevisiae deletion strains, locus YMR129W, stronger effect = lower value 1.01 | S. cerevisiae deletion strains, locus YMR205C, strain PFK2, stronger effect = lower value 1.02 | S. cerevisiae deletion strains, locus YMR223W, strain ubp8, stronger effect = lower value 1.01 | S. cerevisiae deletion strains, locus YMR231W, strain pep5, stronger effect = lower value 0.998 | S. cerevisiae deletion strains, locus YMR263W, strain SAP30, stronger effect = lower value 1.02 | S. cerevisiae deletion strains, locus YMR307W, strain GAS1, stronger effect = lower value 1.04 | S. cerevisiae deletion strains, locus YNL067W, strain RPL9B, stronger effect = lower value 1.02 | S. cerevisiae deletion strains, locus YNL071W, strain lat1, stronger effect = lower value 1.01 | S. cerevisiae deletion strains, locus YNL153C, strain GIM3, stronger effect = lower value 1.02 | S. cerevisiae deletion strains, locus YNL183C, strain NPR1, stronger effect = lower value 1.01 | S. cerevisiae deletion strains, locus YNL209W, strain ssb2, stronger effect = lower value 1 | S. cerevisiae deletion strains, locus YNL233W, strain BNI4, stronger effect = lower value 1.04 | S. cerevisiae deletion strains, locus YNL248C, strain rpa49, stronger effect = lower value 1 | S. cerevisiae deletion strains, locus YNL250W, strain rad50, stronger effect = lower value 1.01 | S. cerevisiae deletion strains, locus YNL271C, strain bni1, stronger effect = lower value 1.01 | S. cerevisiae deletion strains, locus YNL298W, strain CLA4, stronger effect = lower value 0.987 | S. cerevisiae deletion strains, locus YNL307C, strain MCK1, stronger effect = lower value 0.987 | S. cerevisiae deletion strains, locus YNL322C, strain KRE1 (second series), stronger effect = lower value 1.01 | S. cerevisiae deletion strains, locus YNR049C, strain mso1, stronger effect = lower value 1 | S. cerevisiae deletion strains, locus YNR052C, strain pop2, stronger effect = lower value 0.995 | S. cerevisiae deletion strains, locus YOL006C, strain TOP1, stronger effect = lower value 1.25 | S. cerevisiae deletion strains, locus YOL012C, strain htz1 0.973 | S. cerevisiae deletion strains, locus YOL147C, strain pex11, stronger effect = lower value 1 | S. cerevisiae deletion strains, locus YOR001W, strain rrp6, stronger effect = lower value 0.986 | S. cerevisiae deletion strains, locus YOR061W, strain CKA2, stronger effect = lower value 1.04 | S. cerevisiae deletion strains, locus YOR069W, strain VPS5, stronger effect = lower value 1.01 | S. cerevisiae deletion strains, locus YOR070C, strain gyp1, stronger effect = lower value 1.02 | S. cerevisiae deletion strains, locus YOR080W, strain dia2, stronger effect = lower value 1.01 | S. cerevisiae deletion strains, locus YOR083W, strain WHI5, stronger effect = lower value 1.03 | S. cerevisiae deletion strains, locus YOR106W, strain vam3, stronger effect = lower value 1.01 | S. cerevisiae deletion strains, locus YOR136W, strain idh2, stronger effect = lower value 1.01 | S. cerevisiae deletion strains, locus YOR144C, strain elg1, stronger effect = lower value 1 | S. cerevisiae deletion strains, locus YOR184W, strain ser1, stronger effect = lower value 1.04 | S. cerevisiae deletion strains, locus YOR231W, strain MKK1, stronger effect = lower value 1.02 | S. cerevisiae deletion strains, locus YOR265W, strain rbl2, stronger effect = lower value 1 | S. cerevisiae deletion strains, locus YOR270C, strain vph1, stronger effect = lower value 1.05 | S. cerevisiae deletion strains, locus YOR290C, strain snf2, stronger effect = lower value 1.01 | S. cerevisiae deletion strains, locus YOR316C, strain cot1, stronger effect = lower value 1 | S. cerevisiae deletion strains, locus YPL051W, strain arl3, stronger effect = lower value 1.05 | S. cerevisiae deletion strains, locus YPL078C, strain atp4, stronger effect = lower value 1.01 | S. cerevisiae deletion strains, locus YPL106C, strain sse1, stronger effect = lower value 1.01 | S. cerevisiae deletion strains, locus YPL240C, strain hsp82, stronger effect = lower value 1.01 | S. cerevisiae deletion strains, locus YPL241C, strain CIN2, stronger effect = lower value 1.01 | S. cerevisiae deletion strains, locus YPL256C, strain CLN2, stronger effect = lower value 0.993 | S. cerevisiae deletion strains, locus YPR119W, strain clb2, stronger effect = lower value 1 | S. cerevisiae deletion strains, locus YPR141C, strain kar3, stronger effect = lower value 1 | S. cerevisiae deletion strains, locus YPR163C, strain tif3, stronger effect = lower value 0.992 | S. cerevisiae deletion strains, locus YPR167C, strain met16, stronger effect = lower value 1.01 | S. cerevisiae deletion strains, strain wtn01, stronger effect = lower value 1.02 | S. cerevisiae strains, strain wild type, stronger effect = lower value 1.03
